The text below walks through data of article PMC7862700, “An all-to-all approach to the identification of sequence-specific readers for epigenetic DNA modifications on cytosine”.

Common to all, as to test: DAPPL (digital affinity profiling via proximity ligation, sequencing); 10 mM Tris-HCl pH 7.5, 50 mM NaCl, 1 mM DTT, 4% glycerol, room temperature, 30 min; GST-TFs on glutathione beads, 16-mer random dsDNA library, 0.1% formaldehyde crosslink after washing; high values mean tight binding
Conditions in all cases: protein: recombinant; tags: N-terminal GST; dsDNA, one strand shown

For one assay, the target named is ELF1 (Homo sapiens, UniProt P32519 1-619). An outline of the steps:
(§1)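 Human transcription factors were made in yeast as GST fusions, captured on glutathione beads and barcoded with DNA. With a tag-only sample included, the pool was incubated with 200 nmole of a random double-stranded 16-mer DNA library in Tris/NaCl/DTT/glycerol buffer at room temperature for 30 min, then crosslinked with 0.1% formaldehyde after washing, ligated by proximity, amplified and sequenced. For binding signal, each hexamer's read frequency for a factor is divided by its frequency for the tag-only sample.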

For the next assay, the target named is T1, EHF (Homo sapiens, UniProt Q9NZC4 1-300).
T1 sequence: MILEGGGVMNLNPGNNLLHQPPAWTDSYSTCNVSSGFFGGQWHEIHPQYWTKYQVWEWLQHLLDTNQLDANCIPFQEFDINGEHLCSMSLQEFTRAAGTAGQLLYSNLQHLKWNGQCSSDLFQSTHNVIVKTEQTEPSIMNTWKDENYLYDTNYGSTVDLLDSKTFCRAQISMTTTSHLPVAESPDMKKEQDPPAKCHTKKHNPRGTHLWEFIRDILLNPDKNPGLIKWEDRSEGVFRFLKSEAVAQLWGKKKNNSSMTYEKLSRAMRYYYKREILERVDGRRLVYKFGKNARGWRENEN
Put shortly: as §1

Another assay has as its target SPIB (Homo sapiens, UniProt Q01892 1-262). Put shortly: as §1
The target in a further assay is T2, ELK4 (Homo sapiens, UniProt P28324-2 1-405).
T2 sequence: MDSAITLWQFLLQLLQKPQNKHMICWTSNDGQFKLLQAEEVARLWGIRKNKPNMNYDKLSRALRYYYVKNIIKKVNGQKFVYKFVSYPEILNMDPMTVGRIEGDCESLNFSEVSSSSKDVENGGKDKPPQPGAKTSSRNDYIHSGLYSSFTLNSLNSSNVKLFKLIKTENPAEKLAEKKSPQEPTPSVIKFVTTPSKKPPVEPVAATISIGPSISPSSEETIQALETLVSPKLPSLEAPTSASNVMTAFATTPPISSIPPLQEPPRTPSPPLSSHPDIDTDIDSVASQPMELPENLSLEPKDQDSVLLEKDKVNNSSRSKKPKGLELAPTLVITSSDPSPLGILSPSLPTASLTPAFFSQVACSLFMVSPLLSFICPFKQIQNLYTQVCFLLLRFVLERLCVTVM
Put shortly:
as §1

The next assay has as its target T3, ELK1 (Homo sapiens, UniProt P19419 1-428).
T3 sequence: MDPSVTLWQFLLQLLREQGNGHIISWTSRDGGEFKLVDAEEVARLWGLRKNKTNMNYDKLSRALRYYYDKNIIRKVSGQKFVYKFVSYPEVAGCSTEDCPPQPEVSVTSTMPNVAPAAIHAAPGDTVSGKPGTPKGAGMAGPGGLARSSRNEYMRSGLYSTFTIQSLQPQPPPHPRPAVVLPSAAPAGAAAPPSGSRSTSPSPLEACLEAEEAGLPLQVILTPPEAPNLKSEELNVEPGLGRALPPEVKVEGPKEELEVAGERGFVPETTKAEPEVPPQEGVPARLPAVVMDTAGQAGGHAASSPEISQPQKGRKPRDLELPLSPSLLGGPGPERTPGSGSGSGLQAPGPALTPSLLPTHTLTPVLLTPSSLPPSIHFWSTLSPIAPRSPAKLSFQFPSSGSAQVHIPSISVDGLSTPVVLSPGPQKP
An outline of the steps: as §1

In a further assay the target is ELF4 (Homo sapiens, UniProt Q99607 1-663). An outline of the steps: as §1
ELF4, sequence (Q99607 whole entry): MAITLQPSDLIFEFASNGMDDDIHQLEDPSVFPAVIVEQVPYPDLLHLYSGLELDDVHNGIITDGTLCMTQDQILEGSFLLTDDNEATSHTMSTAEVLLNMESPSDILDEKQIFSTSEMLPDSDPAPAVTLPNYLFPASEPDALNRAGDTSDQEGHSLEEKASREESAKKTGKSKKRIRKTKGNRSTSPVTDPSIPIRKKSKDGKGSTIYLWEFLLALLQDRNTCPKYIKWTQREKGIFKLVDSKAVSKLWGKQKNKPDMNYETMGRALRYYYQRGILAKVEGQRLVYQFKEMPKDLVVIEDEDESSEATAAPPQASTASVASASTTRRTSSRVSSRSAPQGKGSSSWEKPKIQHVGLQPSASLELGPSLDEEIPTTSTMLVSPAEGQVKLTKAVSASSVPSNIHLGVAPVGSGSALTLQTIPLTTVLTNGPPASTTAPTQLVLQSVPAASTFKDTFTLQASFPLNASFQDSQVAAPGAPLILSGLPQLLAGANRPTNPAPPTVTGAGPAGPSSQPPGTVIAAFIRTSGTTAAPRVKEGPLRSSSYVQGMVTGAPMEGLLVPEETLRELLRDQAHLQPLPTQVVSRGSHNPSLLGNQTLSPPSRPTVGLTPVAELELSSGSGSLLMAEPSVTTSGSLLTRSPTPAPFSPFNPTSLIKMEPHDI
The next assay concerns the target T4, ELF3 (Homo sapiens, UniProt P78545 1-371).
T4 sequence: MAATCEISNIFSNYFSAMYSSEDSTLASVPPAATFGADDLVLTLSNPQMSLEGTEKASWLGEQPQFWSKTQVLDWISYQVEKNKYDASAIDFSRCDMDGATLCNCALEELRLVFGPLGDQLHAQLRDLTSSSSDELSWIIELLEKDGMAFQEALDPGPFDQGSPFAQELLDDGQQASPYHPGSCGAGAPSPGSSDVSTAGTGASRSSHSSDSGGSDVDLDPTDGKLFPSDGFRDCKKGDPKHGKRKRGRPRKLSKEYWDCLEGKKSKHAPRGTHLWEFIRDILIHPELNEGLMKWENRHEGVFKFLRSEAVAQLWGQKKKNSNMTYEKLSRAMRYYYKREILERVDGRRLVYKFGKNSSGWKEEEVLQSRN
Put shortly:
as §1

In another assay the target is T5, ERF (Homo sapiens, UniProt P50548 1-548).
T5 sequence: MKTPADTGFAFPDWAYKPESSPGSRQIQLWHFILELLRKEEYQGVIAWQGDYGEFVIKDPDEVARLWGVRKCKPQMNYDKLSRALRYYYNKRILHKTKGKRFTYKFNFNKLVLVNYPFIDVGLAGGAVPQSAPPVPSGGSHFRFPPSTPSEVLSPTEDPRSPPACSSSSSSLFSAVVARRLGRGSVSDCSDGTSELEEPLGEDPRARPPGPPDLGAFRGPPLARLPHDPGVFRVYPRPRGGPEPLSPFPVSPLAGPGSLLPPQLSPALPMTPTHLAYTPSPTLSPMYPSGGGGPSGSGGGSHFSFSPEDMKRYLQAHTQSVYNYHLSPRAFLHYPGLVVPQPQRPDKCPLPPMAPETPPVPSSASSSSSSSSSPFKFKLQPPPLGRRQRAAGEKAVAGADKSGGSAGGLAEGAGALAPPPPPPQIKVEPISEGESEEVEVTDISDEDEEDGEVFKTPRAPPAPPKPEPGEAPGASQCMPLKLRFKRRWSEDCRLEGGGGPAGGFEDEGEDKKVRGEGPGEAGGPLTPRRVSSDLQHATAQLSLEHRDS
An outline of the steps:
as §1

The next assay addresses T6, ETV7 (Homo sapiens, UniProt Q9Y603 1-341).
T6 sequence: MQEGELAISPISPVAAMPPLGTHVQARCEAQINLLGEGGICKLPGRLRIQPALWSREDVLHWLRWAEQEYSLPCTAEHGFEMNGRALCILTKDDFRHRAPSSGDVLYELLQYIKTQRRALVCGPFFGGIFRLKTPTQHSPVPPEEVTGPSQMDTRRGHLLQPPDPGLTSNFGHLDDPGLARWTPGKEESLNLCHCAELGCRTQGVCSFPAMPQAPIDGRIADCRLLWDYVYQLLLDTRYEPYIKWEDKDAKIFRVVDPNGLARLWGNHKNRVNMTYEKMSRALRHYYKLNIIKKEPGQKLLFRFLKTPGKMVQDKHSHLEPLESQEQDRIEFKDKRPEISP
An outline of the steps: as §1

The next assay has as its target T7, ETV3 (Homo sapiens, UniProt P41162-2 1-143).
T7 sequence: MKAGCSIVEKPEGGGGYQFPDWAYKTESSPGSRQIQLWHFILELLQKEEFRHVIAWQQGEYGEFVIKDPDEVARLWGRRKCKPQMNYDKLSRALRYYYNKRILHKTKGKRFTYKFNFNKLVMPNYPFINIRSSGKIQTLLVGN
An outline of the steps: as §1

For another assay, the target named is ETV6 (Homo sapiens, UniProt P41212 1-452). An outline of the steps:
as §1

Another assay addresses T8, GABPA (Homo sapiens, UniProt Q06546 1-454).
T8 sequence: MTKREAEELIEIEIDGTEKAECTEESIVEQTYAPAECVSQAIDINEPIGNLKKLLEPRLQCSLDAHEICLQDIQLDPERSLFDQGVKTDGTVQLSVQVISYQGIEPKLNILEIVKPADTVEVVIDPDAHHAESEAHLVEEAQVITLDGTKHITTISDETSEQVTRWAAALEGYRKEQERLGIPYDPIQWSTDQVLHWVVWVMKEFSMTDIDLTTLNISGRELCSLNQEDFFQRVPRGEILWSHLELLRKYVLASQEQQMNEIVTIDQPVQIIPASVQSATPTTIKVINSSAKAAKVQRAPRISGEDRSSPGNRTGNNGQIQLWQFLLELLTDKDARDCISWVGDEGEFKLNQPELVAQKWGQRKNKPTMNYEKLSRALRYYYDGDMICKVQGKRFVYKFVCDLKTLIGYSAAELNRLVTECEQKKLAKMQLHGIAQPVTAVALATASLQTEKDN
An outline of the steps: as §1

For a further assay, the target named is T9, ERG (Homo sapiens, UniProt P11308 1-479).
T9 sequence: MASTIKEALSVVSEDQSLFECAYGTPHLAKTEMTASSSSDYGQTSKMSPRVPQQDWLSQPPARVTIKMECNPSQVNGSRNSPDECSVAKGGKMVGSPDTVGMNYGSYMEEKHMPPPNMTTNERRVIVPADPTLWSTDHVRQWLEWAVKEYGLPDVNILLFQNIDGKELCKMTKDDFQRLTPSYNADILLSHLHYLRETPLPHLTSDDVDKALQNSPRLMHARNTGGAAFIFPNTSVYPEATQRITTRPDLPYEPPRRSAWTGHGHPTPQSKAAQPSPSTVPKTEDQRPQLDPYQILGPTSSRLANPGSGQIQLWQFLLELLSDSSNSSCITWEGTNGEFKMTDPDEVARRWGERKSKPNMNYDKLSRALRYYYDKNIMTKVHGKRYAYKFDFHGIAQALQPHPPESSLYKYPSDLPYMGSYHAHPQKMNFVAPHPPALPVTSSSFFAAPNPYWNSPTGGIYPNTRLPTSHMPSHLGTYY
An outline of the steps: as §1

A further assay has as its target T10, ELK3 (Homo sapiens, UniProt P41970 1-407).
T10 sequence: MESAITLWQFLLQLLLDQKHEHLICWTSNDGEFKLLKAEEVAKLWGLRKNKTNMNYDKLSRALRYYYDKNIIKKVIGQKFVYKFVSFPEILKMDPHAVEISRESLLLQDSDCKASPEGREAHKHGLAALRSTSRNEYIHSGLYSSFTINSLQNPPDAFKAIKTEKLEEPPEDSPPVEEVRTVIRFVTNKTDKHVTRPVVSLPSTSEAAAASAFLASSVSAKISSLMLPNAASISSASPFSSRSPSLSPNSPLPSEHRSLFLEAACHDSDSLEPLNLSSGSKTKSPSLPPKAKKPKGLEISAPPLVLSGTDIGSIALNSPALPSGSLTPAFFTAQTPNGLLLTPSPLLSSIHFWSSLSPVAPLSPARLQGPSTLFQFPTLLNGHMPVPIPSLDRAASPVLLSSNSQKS
Put shortly: as §1

In the next assay the target is T11, SPIC (Homo sapiens, UniProt Q8N5J4 1-248).
T11 sequence: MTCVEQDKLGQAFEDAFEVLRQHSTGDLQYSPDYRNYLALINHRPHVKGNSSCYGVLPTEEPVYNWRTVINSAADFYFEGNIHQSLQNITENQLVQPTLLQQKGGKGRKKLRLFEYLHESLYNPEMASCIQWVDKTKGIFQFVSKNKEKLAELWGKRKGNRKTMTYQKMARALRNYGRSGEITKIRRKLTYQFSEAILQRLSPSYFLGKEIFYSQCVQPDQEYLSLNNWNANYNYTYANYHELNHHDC
Put shortly: as §1

A further assay deals with ETV1 (Homo sapiens, UniProt P50549 1-477). Put shortly: as §1
ETV1, sequence (P50549 whole entry): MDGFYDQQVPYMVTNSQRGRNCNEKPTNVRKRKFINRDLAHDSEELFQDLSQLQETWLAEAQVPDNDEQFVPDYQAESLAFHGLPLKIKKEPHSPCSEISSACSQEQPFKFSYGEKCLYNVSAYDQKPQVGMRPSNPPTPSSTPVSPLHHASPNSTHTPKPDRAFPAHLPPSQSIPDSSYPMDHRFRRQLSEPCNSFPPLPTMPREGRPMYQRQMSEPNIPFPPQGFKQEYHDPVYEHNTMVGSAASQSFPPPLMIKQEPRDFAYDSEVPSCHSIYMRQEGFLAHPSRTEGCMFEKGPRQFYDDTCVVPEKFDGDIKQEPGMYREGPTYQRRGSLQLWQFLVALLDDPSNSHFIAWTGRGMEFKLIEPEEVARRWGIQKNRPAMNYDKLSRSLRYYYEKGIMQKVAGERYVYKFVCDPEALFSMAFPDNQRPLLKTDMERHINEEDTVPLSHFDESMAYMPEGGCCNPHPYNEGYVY
The target in the next assay is T12, SPDEF (Homo sapiens, UniProt O95238 1-335).
T12 sequence: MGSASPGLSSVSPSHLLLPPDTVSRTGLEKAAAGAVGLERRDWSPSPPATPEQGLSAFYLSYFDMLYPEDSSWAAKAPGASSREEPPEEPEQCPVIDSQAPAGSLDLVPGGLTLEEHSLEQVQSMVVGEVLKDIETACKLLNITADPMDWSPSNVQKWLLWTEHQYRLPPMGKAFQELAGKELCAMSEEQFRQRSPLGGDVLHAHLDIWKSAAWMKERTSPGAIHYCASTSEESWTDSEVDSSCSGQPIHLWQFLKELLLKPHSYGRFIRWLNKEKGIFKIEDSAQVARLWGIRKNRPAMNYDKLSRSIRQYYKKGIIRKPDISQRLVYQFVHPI
Put shortly: as §1

ETV6, sequence (P41212 whole entry): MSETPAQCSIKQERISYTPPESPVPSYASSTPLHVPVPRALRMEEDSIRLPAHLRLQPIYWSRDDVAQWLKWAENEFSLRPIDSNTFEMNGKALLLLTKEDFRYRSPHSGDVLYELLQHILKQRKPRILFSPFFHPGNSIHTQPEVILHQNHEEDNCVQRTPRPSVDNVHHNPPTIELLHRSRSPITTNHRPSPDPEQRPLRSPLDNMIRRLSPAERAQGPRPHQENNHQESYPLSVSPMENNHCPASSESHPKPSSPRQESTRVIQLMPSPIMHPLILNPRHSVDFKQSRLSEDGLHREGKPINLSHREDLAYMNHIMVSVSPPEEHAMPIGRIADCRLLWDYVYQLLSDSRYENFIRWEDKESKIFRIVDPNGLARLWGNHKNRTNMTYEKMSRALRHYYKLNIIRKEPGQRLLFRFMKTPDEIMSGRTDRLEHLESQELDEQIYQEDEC
ELF1, sequence (P32519 whole entry, the tested form may be a part): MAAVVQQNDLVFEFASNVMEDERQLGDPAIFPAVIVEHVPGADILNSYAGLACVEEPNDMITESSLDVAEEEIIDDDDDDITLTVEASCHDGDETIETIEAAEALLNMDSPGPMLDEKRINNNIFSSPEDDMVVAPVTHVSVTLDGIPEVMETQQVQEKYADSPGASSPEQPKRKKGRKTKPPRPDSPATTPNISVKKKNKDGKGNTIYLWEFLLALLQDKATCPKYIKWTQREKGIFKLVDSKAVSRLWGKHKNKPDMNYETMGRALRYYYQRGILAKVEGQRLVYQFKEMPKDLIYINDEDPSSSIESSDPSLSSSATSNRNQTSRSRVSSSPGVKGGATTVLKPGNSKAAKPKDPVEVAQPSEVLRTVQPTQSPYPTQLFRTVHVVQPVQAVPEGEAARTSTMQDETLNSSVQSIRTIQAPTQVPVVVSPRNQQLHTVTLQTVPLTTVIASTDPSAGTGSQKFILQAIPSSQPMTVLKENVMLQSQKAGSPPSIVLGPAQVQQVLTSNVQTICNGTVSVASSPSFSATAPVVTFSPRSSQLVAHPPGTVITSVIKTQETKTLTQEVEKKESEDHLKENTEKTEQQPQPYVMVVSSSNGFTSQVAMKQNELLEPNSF
SPIB, sequence (Q01892 whole entry): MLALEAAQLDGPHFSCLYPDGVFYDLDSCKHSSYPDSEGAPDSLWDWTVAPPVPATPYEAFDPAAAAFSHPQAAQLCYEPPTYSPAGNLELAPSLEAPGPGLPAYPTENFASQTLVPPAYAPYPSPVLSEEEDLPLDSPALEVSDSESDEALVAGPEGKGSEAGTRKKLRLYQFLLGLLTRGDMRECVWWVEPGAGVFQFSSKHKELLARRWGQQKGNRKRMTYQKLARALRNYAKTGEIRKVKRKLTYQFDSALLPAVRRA

For TCGCGT, the binding signal with ELF1 was 1 fold enrichment (6-mer frequency, TF over GST control); with EHF, 1.02 fold enrichment (6-mer frequency, TF over GST control); with SPIB it was 1.01 fold enrichment (6-mer frequency, TF over GST control); with ELK4 it was 1.06 fold enrichment (6-mer frequency, TF over GST control).
On to AGAAAC, for which the binding signal with ELK1 is 1.02 fold enrichment (6-mer frequency, TF over GST control); with ELF4, 1.01 fold enrichment (6-mer frequency, TF over GST control); with ELF3, 1.02 fold enrichment (6-mer frequency, TF over GST control); in the assay with ERF, 1.05 fold enrichment (6-mer frequency, TF over GST control); with ETV7, 1.16 fold enrichment (6-mer frequency, TF over GST control); in the assay with ETV3, 1.01 fold enrichment (6-mer frequency, TF over GST control). For the same sequence, the binding signal in the assay with ETV6 is 1.03 fold enrichment (6-mer frequency, TF over GST control).
On to GCACCT, for which the binding signal was 1.01 fold enrichment (6-mer frequency, TF over GST control) in the assay with ELK1; 1.12 fold enrichment (6-mer frequency, TF over GST control) with GABPA; 1.07 fold enrichment (6-mer frequency, TF over GST control) in the assay with ERG; 1.16 fold enrichment (6-mer frequency, TF over GST control) with ELF1; 1.18 fold enrichment (6-mer frequency, TF over GST control) in the assay with EHF; 1.13 fold enrichment (6-mer frequency, TF over GST control) with SPIB. Also, the binding signal is 1.05 fold enrichment (6-mer frequency, TF over GST control) with ELK3; 1 fold enrichment (6-mer frequency, TF over GST control) with SPIC; 1.13 fold enrichment (6-mer frequency, TF over GST control) with ELF4; 1.16 fold enrichment (6-mer frequency, TF over GST control) in the assay with ELK4; 1.06 fold enrichment (6-mer frequency, TF over GST control) with ELF3; 1.1 fold enrichment (6-mer frequency, TF over GST control) with ETV1. Besides, the binding signal with ERF was 1.29 fold enrichment (6-mer frequency, TF over GST control); with SPDEF, 1.09 fold enrichment (6-mer frequency, TF over GST control); in the assay with ETV7 it was 1.11 fold enrichment (6-mer frequency, TF over GST control); with ETV3, 1.13 fold enrichment (6-mer frequency, TF over GST control); in the assay with ETV6 it was 1.12 fold enrichment (6-mer frequency, TF over GST control).
